Compounds without any hit were thinned out: in the full panel of roughly 83,000, 20% have a hit.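 Single-concentration screen, 48 h exposure, 96-well plates. Endpoint: percent growth. Below 10 = active.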 A number with no mark means an inactive call. Active and inactive are the calls of the source.
Key:
Test in all cases: NCI-60 one-dose screen, 48 h (100 = growth as untreated, 0 = no growth, -100 = all killed)
Conditions in all cases: 10 µM unless noted
[1] = tested on: SR leukemia
[2] = tested on: RPMI-8226 leukemia
[3] = tested on: OVCAR-8 ovarian
[4] = tested on: OVCAR-5 ovarian
[5] = tested on: OVCAR-4 ovarian
[6] = tested on: SK-OV-3 ovarian
[7] = tested on: IGROV1 ovarian
[8] = tested on: OVCAR-3 ovarian
[9] = tested on: HS 578T breast
[10] = tested on: NCI/ADR-RES ovarian

Structure (SMILES): Nc1c(C(=O)Nc2ccncc2)sc2nc3c(cc12)CCCCCC3
- growth [1]: 20.8%
- growth [2]: 64.9%
- growth [3]: 86.7%
- growth [4]: 90.7%
- growth [5]: 86.9%
- growth [6]: 79.6%
- growth [7]: 103%
- growth [8]: 104%
- growth [9]: 83.2%
- growth [10]: 89%

Structure (SMILES): C/C(=N/O)c1ccc(F)cc1
- growth [1]: 68%
- growth [2]: 85.5%
- growth [3]: 86.5%
- growth [4]: 80.1%
- growth [5]: 95.3%
- growth [6]: 85.2%
- growth [7]: 84.5%
- growth [8]: 132%
- growth [9]: 95.6%
- growth [10]: 77.7%

Structure (SMILES): COC(=O)c1cc(-c2ccc(S(C)(=O)=O)cc2)[nH]c1N/N=C/c1c(Cl)cccc1Cl
- growth [1]: -12.3% (active)
- growth [2]: -5.71% (active)
- growth [3]: 29.7%
- growth [4]: 42.6%
- growth [5]: 59.6%
- growth [6]: 29.2%
- growth [7]: -43.6% (active)
- growth [8]: -33.6% (active)
- growth [9]: -30.1% (active)
- growth [10]: 3.91% (active)

Structure (SMILES): O=C1c2cccc3cccc(c23)C(=O)N1N1C(=O)c2cccc3c(N4CCOCC4)ccc(c23)C1=O
- growth [1]: 92.4%
- growth [2]: 106%
- growth [3]: 96.2%
- growth [4]: 97.1%
- growth [5]: 108%
- growth [6]: 90%
- growth [7]: 95.6%
- growth [8]: 106%
- growth [9]: 90.3%
- growth [10]: 92%

Structure (SMILES): N#CC1=C(N)Oc2c(sc3c(Br)cccc23)C1c1ccc(F)cc1 (stereo not given)
- growth [1]: 5.83% (active)
- growth [2]: 16.7%
- growth [3]: 25.3%
- growth [4]: 30.9%
- growth [5]: 56.4%
- growth [6]: 37.4%
- growth [7]: 26.9%
- growth [8]: 9.66% (active)
- growth [9]: 42%
- growth [10]: 9.77% (active)

Structure (SMILES): O=C(CCC(=O)N/N=C/c1ccccc1O)N/N=C/c1ccccc1O
- growth [1]: 27%
- growth [2]: 83%
- growth [3]: 46.4%
- growth [4]: 82.7%
- growth [5]: 26.2%
- growth [6]: 50.8%
- growth [7]: 48.5%
- growth [8]: 23.4%
- growth [9]: 76.9%
- growth [10]: 46.9%

Structure (SMILES): O=C(CSc1nnc2n1S(=O)(=O)c1ccccc1N2c1ccccc1)Nc1nc2ccc(F)cc2s1
- growth [1]: 62.9%
- growth [2]: 76.5%
- growth [3]: 84.9%
- growth [4]: 94.7%
- growth [5]: 99.5%
- growth [6]: 108%
- growth [7]: 34.7%
- growth [8]: 106%
- growth [9]: 101%
- growth [10]: 92.8%

Structure (SMILES): COc1ccc(-c2nc(/C=C3\SC(=NCc4ccccc4)NC3=O)c3ccccn23)cc1
- growth [1]: 3.32% (active)
- growth [2]: -3.83% (active)
- growth [3]: -24.6% (active)
- growth [4]: -15% (active)
- growth [5]: -71.9% (active)
- growth [6]: -46.7% (active)
- growth [7]: -44.7% (active)
- growth [8]: -88.5% (active)
- growth [9]: -35.3% (active)
- growth [10]: -4.46% (active)

Structure (SMILES): Cc1ccccc1NC(=O)c1sc2nc(C)c(C(=O)/C=C/c3ccccc3)cc2c1N
- growth [1]: 24.4%
- growth [2]: -24.7% (active)
- growth [3]: 6.75% (active)
- growth [4]: 20.8%
- growth [5]: 51.3%
- growth [6]: 82%
- growth [7]: 10.3%
- growth [8]: -5.72% (active)
- growth [9]: 10% (active)
- growth [10]: 1.11% (active)

Structure (SMILES): Clc1ccc(Sc2cnc(-c3ccccc3)o2)cc1
- growth [1]: 90%
- growth [2]: 89.7%
- growth [3]: 99.2%
- growth [4]: 98.8%
- growth [5]: 95.8%
- growth [6]: 101%
- growth [7]: 97%
- growth [8]: 97.5%
- growth [9]: 99.1%
- growth [10]: 108%

Structure (SMILES): Cc1ccccc1/C=C1\CN(C(=O)OC(C)(C)C)C/C(=C\c2ccccc2C)C1=O
- growth [1]: 8.93% (active)
- growth [2]: -23.7% (active)
- growth [3]: 17.1%
- growth [4]: 51.1%
- growth [5]: -2.97% (active)
- growth [6]: 74.9%
- growth [7]: 26%
- growth [8]: -30.9% (active)
- growth [9]: 31.2%
- growth [10]: 15.7%

Structure (SMILES): O=C1N(Cc2ccccc2Cl)c2ccccc2C12NN=C(c1cccc(Cl)c1)S2 (stereo not given)
- growth [1]: -1.58% (active)
- growth [2]: 30.5%
- growth [3]: -23.5% (active)
- growth [4]: 9.45% (active)
- growth [5]: -13.9% (active)
- growth [6]: -5.89% (active)
- growth [7]: 20.2%
- growth [8]: 4.87% (active)
- growth [9]: 3.21% (active)
- growth [10]: -17% (active)

Structure (SMILES): N#C/C(=C\c1ccc(Br)cc1)n1nnc2ccc(F)cc21
- growth [1]: -11.9% (active)
- growth [2]: -35.4% (active)
- growth [3]: 7.38% (active)
- growth [4]: 3.03% (active)
- growth [5]: 24.9%
- growth [6]: 51.6%
- growth [7]: -31.2% (active)
- growth [8]: -45.3% (active)
- growth [9]: 3.56% (active)
- growth [10]: 1.62% (active)

From PubChem BioAssay (NCI)
